Source: the supplement of paper PMC8728848
Only a selection was taken, and the strongest signals are over-represented in it overall.

What was measured:
Test in all cases: glycan array binding signal (z-score within array); higher = stronger binding
Details in all cases: glycan notation: IUPAC condensed, linker removed
[1] = target: Gal(b1-4)GlcNAc(b1-3)Gal(b1-3)GlcNAc
In short: (§1)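 Columns mapping to the same glycan were averaged after glycan names were converted to IUPAC-condensed notation. The data come from 3228 arrays in the Consortium for Functional Glycomics database, limited to those with an available protein sequence. Binding is reported as a within-array Z-score averaged across arrays of one protein sequence and across linkers.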

[2] = target: Gal(b1-4)GlcNAc(b1-3)Gal(b1-4)GlcNAc(b1-2)Man(a1-3)[Gal(b1-4)GlcNAc(b1-3)Gal(b1-4)GlcNAc(b1-2)Man(a1-6)]Man(b1-4)GlcNAc(b1-4)[Fuc(a1-6)]GlcNAc
In short: as §1

[3] = target: Gal(b1-4)GlcNAc(b1-3)Gal(b1-4)GlcNAc(b1-3)Gal(b1-4)GlcNAc(b1-3)Gal(b1-4)GlcNAc(b1-3)Gal(b1-4)GlcNAc(b1-2)Man(a1-3)[Gal(b1-4)GlcNAc(b1-3)Gal(b1-4)GlcNAc(b1-3)Gal(b1-4)GlcNAc(b1-3)Gal(b1-4)GlcNAc(b1-3)Gal(b1-4)GlcNAc(b1-2)Man(a1-6)]Man(b1-4)GlcNAc(b1-4)GlcNAc
In short: as §1

[4] = target: Gal(b1-4)GlcNAc(b1-3)Gal(b1-4)GlcNAc(b1-6)[Gal(b1-3)]GalNAc
In short: as §1

[5] = target: Gal(b1-4)GlcNAc(b1-3)[Gal(b1-4)GlcNAc(b1-6)]Gal(b1-4)GlcNAc
In short: as §1

Gal6S(b1-3)GlcNAc6S = target: Gal6S(b1-3)GlcNAc6S
In short: as §1

GalNAc4S6S(b1-4)GlcNAc = target: GalNAc4S6S(b1-4)GlcNAc
In short: as §1

Glc(a1-4)Glc = target: Glc(a1-4)Glc
In short: as §1

[6] = target: GlcA3S(b1-3)Gal(b1-4)GlcNAc(b1-3)Gal(b1-4)Glc
In short: as §1

[7] = target: GlcNAc(a1-4)Gal(b1-3)GlcNAc
In short: as §1

[8] = target: GlcNAc(b1-2)Man(a1-3)[GlcNAc(b1-2)Man(a1-6)]Man(b1-4)GlcNAc(b1-4)GlcNAc
In short: as §1

Man(a1-3)[Man(a1-6)]Man = target: Man(a1-3)[Man(a1-6)]Man
In short: as §1

Man(a1-6)Man = target: Man(a1-6)Man
In short: as §1

[9] = target: Neu5Ac(a2-3)Gal(b1-3)GalNAc6S
In short: as §1

[10] = target: Neu5Ac(a2-3)Gal(b1-4)GlcNAc(b1-2)[Neu5Ac(a2-3)Gal(b1-4)GlcNAc(b1-4)]Man(a1-3)[GlcNAc(b1-4)][Neu5Ac(a2-3)Gal(b1-4)GlcNAc(b1-2)[Neu5Ac(a2-3)Gal(b1-4)GlcNAc(b1-6)]Man(a1-6)]Man(b1-4)GlcNAc(b1-4)GlcNAc
In short: as §1

[11] = target: Neu5Ac(a2-3)Gal(b1-4)GlcNAc(b1-3)Gal(b1-4)GlcNAc(b1-2)Man(a1-3)[Neu5Ac(a2-3)Gal(b1-4)GlcNAc(b1-3)Gal(b1-4)GlcNAc(b1-2)Man(a1-6)]Man(b1-4)GlcNAc(b1-4)GlcNAc
In short: as §1

[12] = target: Neu5Ac(a2-3)Gal(b1-4)GlcNAc(b1-3)Gal(b1-4)GlcNAc(b1-3)GalNAc
In short: as §1

[13] = target: Neu5Ac(a2-3)Gal(b1-4)[Fuc(a1-3)]GlcNAc(b1-3)GalNAc
In short: as §1

[14] = target: Neu5Ac(a2-3)Gal6S(b1-4)[Fuc(a1-3)]GlcNAc
In short: as §1

[15] = target: Neu5Ac(a2-3)[GalNAc(b1-4)]Gal(b1-4)Glc
In short: as §1

[16] = target: Neu5Ac(a2-6)Gal(b1-3)GlcNAc(b1-3)[Gal(b1-4)GlcNAc(b1-6)]Gal(b1-4)Glc
In short: as §1

[17] = target: Neu5Ac(a2-6)Gal(b1-4)GlcNAc(b1-3)Gal(b1-4)GlcNAc(b1-3)GalNAc
In short: as §1

[18] = target: Neu5Ac(a2-6)Gal(b1-4)GlcNAc6S
In short: as §1

[19] = target: Neu5Ac(a2-8)Neu5Ac(a2-3)[Gal(b1-3)GalNAc(b1-4)]Gal(b1-4)Glc
In short: as §1

[20] = target: Neu5Gc(b2-6)Gal(b1-4)GlcNAc
In short: as §1

B1: TAL6-4LysM (Trichoderma atroviride) (protein)
chain: AADSIPSISPTGIITPTPTQSGMVSNCNKFYDVHSNDGCSAIASSQHVDLSSLYKWNPAIKTDCSGLQASVYVCIGILTTSMSTTSKLPTTTSKPSTTSKPPTGITTPTPTQSGMVKNCNKFYDVHSGDGCSAIASSQKVNLSSFYLWNPAVKTDCSGLQASVFVCIGTLTTSMSTTTSKLPTTTSKPSTTSKPPTGIITPTPTQNGMVKNCNKFYDVHSGDGCSAIASSQKVNLSSFYLWNPAVKTDCSGLQASVFVCVGTATTTTAAGITTPTPTQSGMVSGCNKFYDVHAGDGCSAIASSQKIALSSLYKWNPAVKTDCSGLQASVYICIGVGNAAAARVTGALEQKLISEEDLNSAVDHHHHHH
- glycan array binding signal (z-score) [1]: -0.823
- glycan array binding signal (z-score) [2]: -0.014
- glycan array binding signal (z-score) [3]: -0.74
- glycan array binding signal (z-score) [4]: 1.17
- glycan array binding signal (z-score) [5]: 0.074
- glycan array binding signal (z-score) (Gal6S(b1-3)GlcNAc6S): 0.018
- glycan array binding signal (z-score) (GalNAc4S6S(b1-4)GlcNAc): 1.16
- glycan array binding signal (z-score) (Glc(a1-4)Glc): -0.584
- glycan array binding signal (z-score) [6]: 1.02
- glycan array binding signal (z-score) [7]: -0.119
- glycan array binding signal (z-score) [8]: 2.79
- glycan array binding signal (z-score) (Man(a1-3)[Man(a1-6)]Man): 3.24
- glycan array binding signal (z-score) (Man(a1-6)Man): -1.37
- glycan array binding signal (z-score) [9]: 0.743
- glycan array binding signal (z-score) [10]: -1.17
- glycan array binding signal (z-score) [11]: 2.52
- glycan array binding signal (z-score) [12]: -0.304
- glycan array binding signal (z-score) [13]: -0.18
- glycan array binding signal (z-score) [14]: -1.06
- glycan array binding signal (z-score) [15]: -1.03
- glycan array binding signal (z-score) [16]: 0.176
- glycan array binding signal (z-score) [17]: 3.9
- glycan array binding signal (z-score) [18]: 1.36
- glycan array binding signal (z-score) [19]: -0.586
- glycan array binding signal (z-score) [20]: -0.286
